# A number with no mark means an inactive call. Activity calls are given as the source filed them. No rule for the calls is given here.
# Test system: HIV-1 nucleocapsid protein NCp7 (binding to TG oligonucleotide)
# Assay: HIV Nucleocapsid (AID 346);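 also: potency is for inhibitors that block NC binding and lower polarization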
# Settings: HIV-1 NC / fluorescein-TGTGTGTG probe, fluorescence polarization
# Outline: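 NCp7 100 nM + fluorescein TG4xF 10 nM; Hepes pH 7.5/250mM NaCl/1uM ZnCl2/0.004% PEG 20000; 1 hr RT; FP, 45 s exposure; oligo-only wells as negative control.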
# Potency is read from the fitted curve at half-maximal effect.
row,SMILES,Potency
1,Cn1c(=O)c(-c2ccccc2)nc2cncnc21,> 20 µM
2,Cn1cc(-c2nc3cncnc3n(Cc3ccc(F)cc3)c2=O)c2ccccc21,> 20 µM
3,COc1ccc(Oc2ncc3nc(-c4cccs4)c(=O)n(Cc4cccc(OC)c4)c3n2)cc1,> 20 µM
4,N#Cc1cccc(-c2nc(NCc3ccccc3)c3ccccc3n2)c1,> 20 µM
5,Cc1noc(C)c1C(=O)N1CCC[C@@]2(CCN(Cc3ccccc3)C2)C1,> 20 µM
6,COc1ccccc1-c1nccc(NCc2cccnc2)n1,> 20 µM
7,Clc1ccccc1-c1nc(-n2ccnc2)c2ccccc2n1,> 20 µM
8,O=S(=O)(c1ccccc1)N1CCC2(CC1)CN(c1ccncc1)C2,> 20 µM
9,COc1ccc2[nH]cc(CCNc3ncncc3-c3ccc(C(=O)N(C)C)cc3)c2c1,> 20 µM
10,COc1ccc(CNc2ccnc(-c3ccccc3CN(C)C)n2)c(OC)c1,> 20 µM
11,Cn1c(=O)c(-c2ccccc2)nc2cnc(N3CCNCC3)nc21,> 20 µM
12,COc1cccc(-c2ccc3ncnc(N(C)C)c3c2)c1,> 20 µM
13,CCNc1ncc2nc(-c3cn(C)c4ccccc34)c(=O)n(-c3ccc(OC)cc3)c2n1,3.86 µM (active)
14,Cc1nc2cnc(Oc3cccc(Cl)c3)nc2n(CCc2ccccc2)c1=O,> 20 µM
15,COc1ccccc1CNc1ccnc(-c2ccoc2)n1,> 20 µM
16,CN1CCN(c2ncc3nc(-c4cccc(C#N)c4)c(=O)n(CCc4ccccc4)c3n2)CC1,> 20 µM
17,c1ccc(-c2cccc(N3CCCC4(CCNCC4)C3)c2)cc1,> 20 µM
18,CN(C)C(=O)c1ccc(-c2cc(Nc3ccccc3)ncn2)cc1,> 20 µM
19,COc1ccc2[nH]cc(CCNc3cc(-c4ccccc4Cl)ncn3)c2c1,> 20 µM
20,COc1cccc(Nc2ncc3ncc(=O)n(C)c3n2)c1,> 20 µM
21,O=C(c1cc(C(F)(F)F)cc(C(F)(F)F)c1)N1CCC2(CC1)CN(Cc1ccncc1)C2,> 20 µM
22,N#Cc1cccc(NC(=O)N2CCCC3(CCN(C(=O)c4cccc(F)c4)CC3)C2)c1,> 20 µM
23,CN(C)c1ccc(-c2nc(N(C)Cc3ccco3)c3ccccc3n2)cc1,> 20 µM
24,COc1cccc(Nc2ncc3nc(-c4cccs4)c(=O)n(Cc4cccs4)c3n2)c1,> 20 µM
25,Cc1cccc(CNc2ncncc2-c2ccccc2C)c1,> 20 µM

# Source: PubChem BioAssay (NCATS)
